The text below walks through data of publication PMC7862700, “An all-to-all approach to the identification of sequence-specific readers for epigenetic DNA modifications on cytosine”.

Assay in all cases: DAPPL (digital affinity profiling via proximity ligation, sequencing); 10 mM Tris-HCl pH 7.5, 50 mM NaCl, 1 mM DTT, 4% glycerol, room temperature, 30 min; GST-TFs on glutathione beads, 16-mer random dsDNA library, 0.1% formaldehyde crosslink after washing; high values mean tight binding
Holding throughout (conditions): protein: recombinant; tags: N-terminal GST; dsDNA, one strand shown

In assay [1] the target is T1, ELK1 (Homo sapiens, UniProt P19419 1-428).
T1 sequence: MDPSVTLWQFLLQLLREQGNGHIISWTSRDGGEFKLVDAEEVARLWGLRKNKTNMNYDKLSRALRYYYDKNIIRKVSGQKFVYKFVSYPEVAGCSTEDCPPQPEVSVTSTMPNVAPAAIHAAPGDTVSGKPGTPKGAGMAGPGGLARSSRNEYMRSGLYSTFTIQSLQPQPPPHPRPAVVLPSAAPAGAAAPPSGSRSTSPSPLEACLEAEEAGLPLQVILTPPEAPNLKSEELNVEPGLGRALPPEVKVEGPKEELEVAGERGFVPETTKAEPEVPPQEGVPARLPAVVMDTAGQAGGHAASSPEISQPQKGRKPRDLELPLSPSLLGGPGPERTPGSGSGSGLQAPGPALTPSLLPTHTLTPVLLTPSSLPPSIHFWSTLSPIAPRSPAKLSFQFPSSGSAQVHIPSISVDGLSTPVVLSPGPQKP
The method, boiled down:
(§1)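 GST fusions of human transcription factors were expressed in yeast and captured with glutathione beads. Once given DNA barcodes and pooled alongside a tag-only sample, they were incubated for 30 min at room temperature with 200 nmole of a random double-stranded 16-mer DNA library in Tris/NaCl/DTT/glycerol buffer, then washed, crosslinked (0.1% formaldehyde), proximity-ligated, PCR-amplified and sequenced on an Illumina NextSeq500. The binding signal of each hexamer is its read frequency for a factor divided by its frequency for the tag-only sample.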

The target in assay [2] is T2, GABPA (Homo sapiens, UniProt Q06546 1-454).
T2 sequence: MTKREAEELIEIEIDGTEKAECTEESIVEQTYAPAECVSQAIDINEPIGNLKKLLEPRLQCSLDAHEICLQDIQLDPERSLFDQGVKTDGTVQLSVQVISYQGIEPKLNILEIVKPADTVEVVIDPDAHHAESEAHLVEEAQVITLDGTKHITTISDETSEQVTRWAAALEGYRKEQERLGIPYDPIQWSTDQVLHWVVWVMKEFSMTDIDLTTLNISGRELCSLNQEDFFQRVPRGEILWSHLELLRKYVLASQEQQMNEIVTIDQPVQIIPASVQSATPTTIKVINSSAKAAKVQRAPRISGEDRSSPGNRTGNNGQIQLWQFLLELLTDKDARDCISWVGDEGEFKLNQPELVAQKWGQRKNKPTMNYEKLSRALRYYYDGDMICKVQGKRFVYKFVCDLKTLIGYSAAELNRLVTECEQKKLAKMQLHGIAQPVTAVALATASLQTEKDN
The gist of the method:
as §1

The target in assay [3] is T3, ERG (Homo sapiens, UniProt P11308 1-479).
T3 sequence: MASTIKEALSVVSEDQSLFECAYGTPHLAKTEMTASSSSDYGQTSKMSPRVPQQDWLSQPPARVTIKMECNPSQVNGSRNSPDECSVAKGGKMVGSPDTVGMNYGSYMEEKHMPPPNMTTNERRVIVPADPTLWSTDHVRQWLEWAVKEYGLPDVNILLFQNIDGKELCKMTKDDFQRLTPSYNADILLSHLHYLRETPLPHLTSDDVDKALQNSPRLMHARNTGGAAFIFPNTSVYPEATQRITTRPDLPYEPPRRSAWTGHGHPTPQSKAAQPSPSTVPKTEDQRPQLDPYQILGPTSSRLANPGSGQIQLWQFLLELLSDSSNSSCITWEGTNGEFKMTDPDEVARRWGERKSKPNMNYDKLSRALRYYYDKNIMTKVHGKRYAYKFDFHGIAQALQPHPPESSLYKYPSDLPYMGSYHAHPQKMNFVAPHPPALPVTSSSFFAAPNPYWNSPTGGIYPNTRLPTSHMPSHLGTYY
The method, boiled down:
as §1

The target in assay [4] is ELF1 (Homo sapiens, UniProt P32519 1-619). The gist of the method: as §1
Assay [5] addresses T4, EHF (Homo sapiens, UniProt Q9NZC4 1-300).
T4 sequence: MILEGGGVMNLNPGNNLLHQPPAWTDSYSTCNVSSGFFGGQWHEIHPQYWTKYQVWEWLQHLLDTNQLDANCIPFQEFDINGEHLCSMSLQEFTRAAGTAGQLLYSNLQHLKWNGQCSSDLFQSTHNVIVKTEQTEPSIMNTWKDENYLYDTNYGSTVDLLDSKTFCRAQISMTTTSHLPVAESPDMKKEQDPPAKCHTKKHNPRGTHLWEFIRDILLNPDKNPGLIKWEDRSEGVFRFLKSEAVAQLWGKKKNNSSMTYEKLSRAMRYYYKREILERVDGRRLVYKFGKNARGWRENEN
The gist of the method:
as §1

For assay [6], the target named is SPIB (Homo sapiens, UniProt Q01892 1-262). The method, boiled down: as §1
Assay [7] deals with T5, FEV (Homo sapiens, UniProt Q99581 1-238).
T5 sequence: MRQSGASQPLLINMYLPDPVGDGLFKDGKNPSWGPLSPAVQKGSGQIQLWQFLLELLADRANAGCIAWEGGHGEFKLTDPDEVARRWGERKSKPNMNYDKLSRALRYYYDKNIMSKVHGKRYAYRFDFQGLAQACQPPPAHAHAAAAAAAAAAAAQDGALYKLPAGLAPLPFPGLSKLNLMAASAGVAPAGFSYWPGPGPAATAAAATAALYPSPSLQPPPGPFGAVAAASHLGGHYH
The method, boiled down:
as §1

The target of assay [8] is ETV5 (Homo sapiens, UniProt P41161 1-510). The method, boiled down: as §1
The target of assay [9] is ELF4 (Homo sapiens, UniProt Q99607 1-663). The method, boiled down: as §1
The target in assay [10] is T6, ELK4 (Homo sapiens, UniProt P28324-2 1-405).
T6 sequence: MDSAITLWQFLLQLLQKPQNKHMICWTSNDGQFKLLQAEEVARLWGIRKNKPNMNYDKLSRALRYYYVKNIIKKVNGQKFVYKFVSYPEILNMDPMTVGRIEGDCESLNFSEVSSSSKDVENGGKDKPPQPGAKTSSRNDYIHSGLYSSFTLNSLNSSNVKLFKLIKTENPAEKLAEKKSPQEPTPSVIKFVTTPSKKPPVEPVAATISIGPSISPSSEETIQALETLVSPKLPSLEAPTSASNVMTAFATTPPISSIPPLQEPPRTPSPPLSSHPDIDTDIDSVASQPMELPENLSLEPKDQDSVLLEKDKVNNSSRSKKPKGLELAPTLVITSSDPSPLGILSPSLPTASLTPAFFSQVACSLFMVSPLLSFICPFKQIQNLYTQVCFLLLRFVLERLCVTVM
The method, boiled down: as §1

Sequence of SPIB (Q01892 whole entry): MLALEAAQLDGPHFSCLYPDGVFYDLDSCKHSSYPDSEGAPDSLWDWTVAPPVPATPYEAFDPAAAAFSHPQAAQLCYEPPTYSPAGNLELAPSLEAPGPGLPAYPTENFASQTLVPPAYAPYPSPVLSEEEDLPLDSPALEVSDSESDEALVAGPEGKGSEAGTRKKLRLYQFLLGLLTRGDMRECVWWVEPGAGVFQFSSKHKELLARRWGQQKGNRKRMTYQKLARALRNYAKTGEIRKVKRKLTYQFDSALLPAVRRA
Sequence of ELF4 (Q99607 whole entry): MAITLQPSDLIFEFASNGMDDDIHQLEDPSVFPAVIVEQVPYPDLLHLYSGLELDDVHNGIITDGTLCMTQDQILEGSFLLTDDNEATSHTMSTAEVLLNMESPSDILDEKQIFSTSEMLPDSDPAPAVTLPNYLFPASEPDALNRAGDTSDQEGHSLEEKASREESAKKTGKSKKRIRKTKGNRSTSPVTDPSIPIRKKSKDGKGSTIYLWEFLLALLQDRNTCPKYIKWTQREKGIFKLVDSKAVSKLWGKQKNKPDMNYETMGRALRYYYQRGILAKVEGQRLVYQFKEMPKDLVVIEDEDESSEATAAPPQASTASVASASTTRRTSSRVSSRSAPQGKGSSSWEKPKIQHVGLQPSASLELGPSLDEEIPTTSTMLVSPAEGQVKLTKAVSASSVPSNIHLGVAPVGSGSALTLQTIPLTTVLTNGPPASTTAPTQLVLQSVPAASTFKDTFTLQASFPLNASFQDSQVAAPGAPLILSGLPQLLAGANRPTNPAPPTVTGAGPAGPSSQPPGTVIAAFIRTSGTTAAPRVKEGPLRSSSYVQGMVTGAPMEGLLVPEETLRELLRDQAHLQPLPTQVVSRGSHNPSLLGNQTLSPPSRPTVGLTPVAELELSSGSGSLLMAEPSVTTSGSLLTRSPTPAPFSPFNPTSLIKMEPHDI
Sequence of ETV5 (P41161 whole entry): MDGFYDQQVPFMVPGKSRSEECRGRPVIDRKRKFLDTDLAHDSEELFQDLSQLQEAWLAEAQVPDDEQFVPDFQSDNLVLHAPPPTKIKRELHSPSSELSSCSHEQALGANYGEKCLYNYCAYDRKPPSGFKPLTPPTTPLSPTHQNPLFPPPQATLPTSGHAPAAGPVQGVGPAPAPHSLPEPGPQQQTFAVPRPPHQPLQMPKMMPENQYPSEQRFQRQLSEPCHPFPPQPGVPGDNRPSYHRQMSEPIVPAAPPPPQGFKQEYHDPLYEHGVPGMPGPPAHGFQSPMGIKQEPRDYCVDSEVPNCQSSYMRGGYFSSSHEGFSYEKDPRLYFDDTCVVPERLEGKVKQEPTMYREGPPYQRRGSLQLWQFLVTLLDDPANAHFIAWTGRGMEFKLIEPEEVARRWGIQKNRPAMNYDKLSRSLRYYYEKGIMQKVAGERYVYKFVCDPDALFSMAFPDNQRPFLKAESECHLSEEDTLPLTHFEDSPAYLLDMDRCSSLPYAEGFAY
Sequence of ELF1 (P32519 whole entry): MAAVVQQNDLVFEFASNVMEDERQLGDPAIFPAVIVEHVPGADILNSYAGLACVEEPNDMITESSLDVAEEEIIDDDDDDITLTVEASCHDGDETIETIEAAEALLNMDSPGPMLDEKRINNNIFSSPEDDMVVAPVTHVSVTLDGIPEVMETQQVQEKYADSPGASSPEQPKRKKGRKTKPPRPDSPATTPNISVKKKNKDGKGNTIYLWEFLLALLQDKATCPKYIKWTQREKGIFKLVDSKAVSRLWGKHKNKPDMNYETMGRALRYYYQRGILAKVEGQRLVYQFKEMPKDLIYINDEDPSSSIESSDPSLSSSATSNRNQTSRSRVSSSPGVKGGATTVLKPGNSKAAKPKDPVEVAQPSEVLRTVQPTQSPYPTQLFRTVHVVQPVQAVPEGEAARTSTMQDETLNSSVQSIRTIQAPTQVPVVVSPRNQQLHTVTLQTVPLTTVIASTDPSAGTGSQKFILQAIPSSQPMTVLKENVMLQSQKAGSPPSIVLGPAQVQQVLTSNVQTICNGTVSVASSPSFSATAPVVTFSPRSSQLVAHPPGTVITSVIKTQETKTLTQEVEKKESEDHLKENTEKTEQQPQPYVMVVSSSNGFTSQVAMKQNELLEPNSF

For TGTAAC, the binding signal in assay [1] was 1.21 fold enrichment (6-mer frequency, TF over GST control); in [2], 1.09 fold enrichment (6-mer frequency, TF over GST control); in [3], 1.18 fold enrichment (6-mer frequency, TF over GST control); in assay [4], 1.28 fold enrichment (6-mer frequency, TF over GST control); in assay [5] it was 1.36 fold enrichment (6-mer frequency, TF over GST control); in assay [6], 1.16 fold enrichment (6-mer frequency, TF over GST control). Further, the binding signal in assay [7] was 1.23 fold enrichment (6-mer frequency, TF over GST control); in [8], 1.24 fold enrichment (6-mer frequency, TF over GST control); in assay [9], 1.2 fold enrichment (6-mer frequency, TF over GST control); in [10], 1.37 fold enrichment (6-mer frequency, TF over GST control).
